Substitutions are numbered along the chain they refer to.
What was measured:
Assay in all cases: yeast three-hybrid, YBZ-1, SC-Leu-His + 0.5 mM 3-AT, 4 days
Conditions in all cases: tags: N-Gal4 AD-HA kept; label: inside an RPR1-promoter hybrid RNA with tandem MS2 sites; ssRNA
PUM1 PUF domain R8-SRR = PUM1 PUF domain R8-SRR (Homo sapiens, UniProt Q14671 828-1176, N1122S;Y1123R;Q1126R)
Method in brief: (§1)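 The interaction score is the logarithmic change in variant frequency from input to selection. It uses log2, with a pseudocount of 1 for absent variants, and frequencies came from PCR-amplified, Illumina-sequenced repeat regions. The libraries were Pumilio-1 PUF domains randomized at the three base-contacting residues per repeat, co-expressed with matching RNA elements in strain YBZ-1 (LexA–MS2 coat fusion, HIS3 reporter). Plating lasted four days on SC-Leu (input) or SC-Leu-His + 0.5 mM 3-AT (selection).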

PUM1 PUF domain R8-SFK = PUM1 PUF domain R8-SFK (Homo sapiens, UniProt Q14671 828-1176, N1122S;Y1123F;Q1126K)
Method in brief: as §1

PUM1 PUF domain R2-LWF = PUM1 PUF domain R2-LWF (Homo sapiens, UniProt Q14671 828-1176, N899L;Y900W;Q903F)
Method in brief: as §1

PUM1 PUF domain R1-KPC = PUM1 PUF domain R1-KPC (Homo sapiens, UniProt Q14671 828-1176, S863K;R864P;Q867C)
Method in brief: as §1

PUM1 PUF domain R1-RCL = PUM1 PUF domain R1-RCL (Homo sapiens, UniProt Q14671 828-1176, S863R;R864C;Q867L)
Method in brief: as §1

PUM1 PUF domain R3-VRI = PUM1 PUF domain R3-VRI (Homo sapiens, UniProt Q14671 828-1176, C935V;Q939I)
Method in brief: as §1

PUM1 PUF domain R5-SGR = PUM1 PUF domain R5-SGR (Homo sapiens, UniProt Q14671 828-1176, C1007S;R1008G;Q1011R)
Method in brief: as §1

PUM1 PUF domain R5-FRS = PUM1 PUF domain R5-FRS (Homo sapiens, UniProt Q14671 828-1176, C1007F;Q1011S)
Method in brief: as §1

PUM1 PUF domain R5-KTN = PUM1 PUF domain R5-KTN (Homo sapiens, UniProt Q14671 828-1176, C1007K;R1008T;Q1011N)
Sequence of PUM1 PUF domain R5-KTN (Q14671 828-1176 C1007K/R1008T/Q1011N): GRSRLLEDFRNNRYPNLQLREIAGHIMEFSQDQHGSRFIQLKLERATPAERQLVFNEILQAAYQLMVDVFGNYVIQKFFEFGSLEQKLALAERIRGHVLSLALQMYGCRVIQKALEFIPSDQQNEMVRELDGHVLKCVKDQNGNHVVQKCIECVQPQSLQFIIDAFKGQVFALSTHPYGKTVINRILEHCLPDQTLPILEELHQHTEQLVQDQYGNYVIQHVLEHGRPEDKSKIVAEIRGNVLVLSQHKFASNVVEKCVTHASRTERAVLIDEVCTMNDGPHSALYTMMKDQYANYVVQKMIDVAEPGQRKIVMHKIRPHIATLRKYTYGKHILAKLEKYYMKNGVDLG
Method in brief: as §1

PUM1 PUF domain R7-NPR = PUM1 PUF domain R7-NPR (Homo sapiens, UniProt Q14671 828-1176, S1079N;N1080P;E1083R)
Method in brief: as §1

PUM1 PUF domain R7-TTG = PUM1 PUF domain R7-TTG (Homo sapiens, UniProt Q14671 828-1176, S1079T;N1080T;E1083G)
Method in brief: as §1

PUM1 PUF domain R7-IMG = PUM1 PUF domain R7-IMG (Homo sapiens, UniProt Q14671 828-1176, S1079I;N1080M;E1083G)
Sequence of PUM1 PUF domain R7-IMG (Q14671 828-1176 S1079I/N1080M/E1083G): as the sequence (Q14671 828-1176 C1007K/R1008T/Q1011N) above, with K180C, T181R, N184Q, S252I, N253M, E256G counted along it
Method in brief: as §1

PUM1 PUF domain R6-SRR = molecular target: T1, PUM1 PUF domain R6-SRR (Homo sapiens, UniProt Q14671 828-1176, N1043S;Y1044R;Q1047R)
T1 sequence: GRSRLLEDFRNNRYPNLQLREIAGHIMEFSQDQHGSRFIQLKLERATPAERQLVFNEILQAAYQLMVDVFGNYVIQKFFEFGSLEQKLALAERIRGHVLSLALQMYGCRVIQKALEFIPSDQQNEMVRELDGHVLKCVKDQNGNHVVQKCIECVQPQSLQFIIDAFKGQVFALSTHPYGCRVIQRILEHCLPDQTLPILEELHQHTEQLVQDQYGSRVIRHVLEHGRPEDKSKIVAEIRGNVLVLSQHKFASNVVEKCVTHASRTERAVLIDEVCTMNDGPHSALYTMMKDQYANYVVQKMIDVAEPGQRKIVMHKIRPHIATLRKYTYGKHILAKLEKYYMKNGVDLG
Method in brief: as §1

PUM1 PUF domain R6-AYG = molecular target: T2, PUM1 PUF domain R6-AYG (Homo sapiens, UniProt Q14671 828-1176, N1043A;Q1047G)
T2 sequence: T1 sequence with S216A, R217Y, R220G
Method in brief: as §1

PUM1 PUF domain R4-HNS = PUM1 PUF domain R4-HNS (Homo sapiens, UniProt Q14671 828-1176, N971H;H972N;Q975S)
Method in brief: as §1

PUM1 PUF domain R4-RLF = PUM1 PUF domain R4-RLF (Homo sapiens, UniProt Q14671 828-1176, N971R;H972L;Q975F)
Method in brief: as §1

PUM1 PUF domain R5-WRD = PUM1 PUF domain R5-WRD (Homo sapiens, UniProt Q14671 828-1176, C1007W;Q1011D)
Method in brief: as §1

PUM1 PUF domain R5-NLL = PUM1 PUF domain R5-NLL (Homo sapiens, UniProt Q14671 828-1176, C1007N;R1008L;Q1011L)
Sequence of PUM1 PUF domain R5-NLL (Q14671 828-1176 C1007N/R1008L/Q1011L): as the sequence (Q14671 828-1176 C1007K/R1008T/Q1011N) above, with K180N, T181L, N184L counted along it
Method in brief: as §1

PUM1 PUF domain R4-LHQ = PUM1 PUF domain R4-LHQ (Homo sapiens, UniProt Q14671 828-1176, N971L)
Method in brief: as §1

PUM1 PUF domain R6-LFV = molecular target: T3, PUM1 PUF domain R6-LFV (Homo sapiens, UniProt Q14671 828-1176, N1043L;Y1044F;Q1047V)
T3 sequence: T1 sequence with S216L, R217F, R220V
Method in brief: as §1

Sequence: GGCUAGAACUAGUGGAUCCCCCGGCGCCCGGCGGCUCGAGCCCGGGUAAGCGUAAAUAGUCUGCAUGCCGCCGGGCGCCAUGCCUGCAGGUCGACUCUAGAAAACAUG
- binding signal (PUM1 PUF domain R8-SRR): 2.8 log2 enrichment (interaction score)
- binding signal (PUM1 PUF domain R8-SFK): 5.53 log2 enrichment (interaction score)

Sequence: GGCUAGAACUAGUGGAUCCCCCGGCGCCCGGCGGCUCGAGCCCGGGUAAGUGUAAACAGUCUGCAUGCCGCCGGGCGCCAUGCCUGCAGGUCGACUCUAGAAAACAUG
- binding signal (PUM1 PUF domain R2-LWF): 1.17 log2 enrichment (interaction score)

Sequence: GGCUAGAACUAGUGGAUCCCCCGGCGCCCGGCGGCUCGAGCCCGGGUAAGUGUAAAUUGUCUGCAUGCCGCCGGGCGCCAUGCCUGCAGGUCGACUCUAGAAAACAUG
- binding signal (PUM1 PUF domain R1-KPC): 4.34 log2 enrichment (interaction score)

Sequence: GGCUAGAACUAGUGGAUCCCCCGGCGCCCGGCGGCUCGAGCCCGGGUAAGUGUAAAUCGUCUGCAUGCCGCCGGGCGCCAUGCCUGCAGGUCGACUCUAGAAAACAUG
- binding signal (PUM1 PUF domain R1-RCL): 3.05 log2 enrichment (interaction score)

Sequence: GGCUAGAACUAGUGGAUCCCCCGGCGCCCGGCGGCUCGAGCCCGGGUAAGUGUAAUUAGUCUGCAUGCCGCCGGGCGCCAUGCCUGCAGGUCGACUCUAGAAAACAUG
- binding signal (PUM1 PUF domain R3-VRI): 0.57 log2 enrichment (interaction score)

Sequence: GGCUAGAACUAGUGGAUCCCCCGGCGCCCGGCGGCUCGAGCCCGGGUAAGUGUCAAUAGUCUGCAUGCCGCCGGGCGCCAUGCCUGCAGGUCGACUCUAGAAAACAUG
- binding signal (PUM1 PUF domain R5-SGR): 6.98 log2 enrichment (interaction score)
- binding signal (PUM1 PUF domain R5-FRS): 2.38 log2 enrichment (interaction score)
- binding signal (PUM1 PUF domain R5-KTN): 3.79 log2 enrichment (interaction score)

Sequence: GGCUAGAACUAGUGGAUCCCCCGGCGCCCGGCGGCUCGAGCCCGGGUAAGUUUAAAUAGUCUGCAUGCCGCCGGGCGCCAUGCCUGCAGGUCGACUCUAGAAAACAUG
- binding signal (PUM1 PUF domain R7-NPR): 5.02 log2 enrichment (interaction score)
- binding signal (PUM1 PUF domain R7-TTG): 3.76 log2 enrichment (interaction score)
- binding signal (PUM1 PUF domain R7-IMG): 3.68 log2 enrichment (interaction score)

Sequence: GGCUAGAACUAGUGGAUCCCCCGGCGCCCGGCGGCUCGAGCCCGGGUAAGUCUAAAUAGUCUGCAUGCCGCCGGGCGCCAUGCCUGCAGGUCGACUCUAGAAAACAUG
- binding signal (PUM1 PUF domain R7-NPR): 0.79 log2 enrichment (interaction score)

Sequence: GGCUAGAACUAGUGGAUCCCCCGGCGCCCGGCGGCUCGAGCCCGGGUAAGGGUAAAUAGUCUGCAUGCCGCCGGGCGCCAUGCCUGCAGGUCGACUCUAGAAAACAUG
- binding signal (PUM1 PUF domain R8-SFK): 2.09 log2 enrichment (interaction score)

Sequence: GGCUAGAACUAGUGGAUCCCCCGGCGCCCGGCGGCUCGAGCCCGGGUAAGUGUAAAAAGUCUGCAUGCCGCCGGGCGCCAUGCCUGCAGGUCGACUCUAGAAAACAUG
- binding signal (PUM1 PUF domain R2-LWF): 6.96 log2 enrichment (interaction score)

Sequence: GGCUAGAACUAGUGGAUCCCCCGGCGCCCGGCGGCUCGAGCCCGGGUAAGUGUAAAUAGUCUGCAUGCCGCCGGGCGCCAUGCCUGCAGGUCGACUCUAGAAAACAUG
- binding signal (PUM1 PUF domain R5-SGR): 1.55 log2 enrichment (interaction score)
- binding signal (PUM1 PUF domain R8-SRR): 1.78 log2 enrichment (interaction score)
- binding signal (PUM1 PUF domain R6-SRR): 3.04 log2 enrichment (interaction score)
- binding signal (PUM1 PUF domain R5-FRS): 0.74 log2 enrichment (interaction score)
- binding signal (PUM1 PUF domain R6-AYG): 1.05 log2 enrichment (interaction score)
- binding signal (PUM1 PUF domain R8-SFK): 5.06 log2 enrichment (interaction score)
- binding signal (PUM1 PUF domain R4-HNS): 1.42 log2 enrichment (interaction score)
- binding signal (PUM1 PUF domain R3-VRI): 4.31 log2 enrichment (interaction score)
- binding signal (PUM1 PUF domain R4-RLF): 4.74 log2 enrichment (interaction score)

Sequence: GGCUAGAACUAGUGGAUCCCCCGGCGCCCGGCGGCUCGAGCCCGGGUAAGUGUUAAUAGUCUGCAUGCCGCCGGGCGCCAUGCCUGCAGGUCGACUCUAGAAAACAUG
- binding signal (PUM1 PUF domain R5-SGR): 0.78 log2 enrichment (interaction score)
- binding signal (PUM1 PUF domain R5-FRS): 3.13 log2 enrichment (interaction score)
- binding signal (PUM1 PUF domain R5-WRD): 2.27 log2 enrichment (interaction score)
- binding signal (PUM1 PUF domain R5-NLL): 2.94 log2 enrichment (interaction score)

Sequence: GGCUAGAACUAGUGGAUCCCCCGGCGCCCGGCGGCUCGAGCCCGGGUAAGUGUAUAUAGUCUGCAUGCCGCCGGGCGCCAUGCCUGCAGGUCGACUCUAGAAAACAUG
- binding signal (PUM1 PUF domain R4-LHQ): 6.92 log2 enrichment (interaction score)
- binding signal (PUM1 PUF domain R4-HNS): 4.08 log2 enrichment (interaction score)

Sequence: GGCUAGAACUAGUGGAUCCCCCGGCGCCCGGCGGCUCGAGCCCGGGUAAGUGAAAAUAGUCUGCAUGCCGCCGGGCGCCAUGCCUGCAGGUCGACUCUAGAAAACAUG
- binding signal (PUM1 PUF domain R6-LFV): 5.6 log2 enrichment (interaction score)
- binding signal (PUM1 PUF domain R6-AYG): 2.71 log2 enrichment (interaction score)

Sequence: GGCUAGAACUAGUGGAUCCCCCGGCGCCCGGCGGCUCGAGCCCGGGUAAGUGCAAAUAGUCUGCAUGCCGCCGGGCGCCAUGCCUGCAGGUCGACUCUAGAAAACAUG
- binding signal (PUM1 PUF domain R6-SRR): 3.26 log2 enrichment (interaction score)
